Experimental findings from the supplement of paper PMC12494721 are described below.

Structures can show the parent of a compound that is named as a salt. Unmarked numbers belong to inactive results.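 Rule for the calls: for the amine columns active = adjusted P below 0.05 in both replicates with a change the same way and a mean fold change under 0.8 or over 1.25; inactive = the rest.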

For the first experiment, the system named is Klebsiella aerogenes DSM 30053. Briefly: fold change of Putrescine concentration vs plate DMSO controls (fold change (ratio)); higher = more amine produced, active = hit call of the paper (significant change in both replicates, either direction). The following applies: 20 µM; incubation time: 27 h, anaerobic, 37 °C. Summed up:
(§1)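 Each value is the fold change relative to DMSO-only wells on the same plate. Four gut bacterial strains were grown anaerobically in mGAM at 37 °C for 27 h in 80 µL wells, starting at OD 0.1 before a 1:1 dilution, with compounds at 20 µM final (sweeteners 50 µM). Whole cultures were extracted with cold acetonitrile/methanol containing 0.1% formic acid, centrifuged, and amines were quantified by LC–triple-quadrupole MS (dynamic MRM) against external calibration curves with within-batch drift correction. Values are means of 2 biological replicates.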
Regarding `C#C[C@]1(O)C=C[C@H]2[C@@H]3CCC4=CC(=O)CC[C@@H]4[C@H]3CC[C@@]21CC` [Gestodene], the “fold change of Putrescine concentration” value is 0.993.

As to `O=C(O)COc1ccc(Cl)cc1Cl`, the “fold change of Putrescine concentration” value was 1.

`CC1COC(Cn2cncn2)(c2ccc(Oc3ccc(Cl)cc3)cc2Cl)O1` (configuration not stated): the “fold change of Putrescine concentration” value is 0.996.

In the case of `CC(C)OC(=O)Nc1cccc(Cl)c1`, the “fold change of Putrescine concentration” value was 0.984.

For `CCOc1ccc(C(C)(C)COCc2cccc(Oc3ccccc3)c2)cc1`, the “fold change of Putrescine concentration” value was 0.984.

As to `COC(=O)N(OC)c1ccccc1COc1ccn(-c2ccc(Cl)cc2)n1`, the “fold change of Putrescine concentration” value was 1.02.

In the case of `CC(O)(CS(=O)(=O)c1ccc(F)cc1)C(=O)Nc1ccc(C#N)c(C(F)(F)F)c1` (configuration not stated) [Bicalutamide], the “fold change of Putrescine concentration” value was 0.973.

`CON(C)C(=O)Nc1ccc(Cl)c(Cl)c1`: the “fold change of Putrescine concentration” value is 1.02.

As to `C[N+]1(C)[C@@H]2CC[C@H]1C[C@@H](OC(=O)C(CO)c1ccccc1)C2` (some centres not stated) [Methylatropine nitrate], the “fold change of Putrescine concentration” value is 1.02.

As for `COCc1cnc(C2=NC(C)(C(C)C)C(=O)N2)c(C(=O)O)c1` (configuration not stated), the “fold change of Putrescine concentration” value is 0.797.

Consider `CO/N=C(/C(=O)OC)c1ccccc1CO/N=C(\C)c1cccc(C(F)(F)F)c1`, for which the “fold change of Putrescine concentration” value was 0.987.

On to `COC(=O)N(C(=O)N1CO[C@@]2(C(=O)OC)Cc3cc(Cl)ccc3C2=N1)c1ccc(OC(F)(F)F)cc1`, for which the “fold change of Putrescine concentration” value is 0.915.

Consider `COc1ccc(C(CN(C)C)C2(O)CCCCC2)cc1` (configuration not stated) [Venlafaxine], for which the “fold change of Putrescine concentration” value was 1.

For the compound `C1CCc2nnnn2CC1` [Pentylenetetrazole], the “fold change of Putrescine concentration” value was 0.975.

Consider `CC(C)CC(N(C)C)C1(c2ccc(Cl)cc2)CCC1` (configuration not stated) [Sibutramine hydrochloride], for which the “fold change of Putrescine concentration” value is 0.999.

`OC(c1ccccc1)(c1ccccc1)C1CCNCC1` [Azacyclonol]: the “fold change of Putrescine concentration” value was 1.01.

`CNC(=O)Oc1cccc(/N=C/N(C)C)c1`: the “fold change of Putrescine concentration” value was 1.

`O=C(O)c1nc(Cl)ccc1Cl`: the “fold change of Putrescine concentration” value was 0.98.

With `CNC(=O)c1cc(C#N)cc(C)c1NC(=O)c1cc(Br)nn1-c1ncccc1Cl`, the “fold change of Putrescine concentration” value was 0.938.

With `C[N+]1([O-])[C@@H]2C[C@@H](OC(=O)[C@H](CO)c3ccccc3)C[C@H]1[C@@H]1O[C@@H]12` (some centres not stated) [Scopolamin-N-oxide hydrobromide], the “fold change of Putrescine concentration” value was 0.931.

Turning to `CCC(=O)O[C@@](Cc1ccccc1)(c1ccccc1)[C@@H](C)CN(C)C` [Levopropoxyphene napsylate], the “fold change of Putrescine concentration” value was 1.

For `CNC(=O)CSP(=S)(OC)OC`, the “fold change of Putrescine concentration” value was 0.888.

For the compound `CC(C)[N+](C)(CCC(C(N)=O)(c1ccccc1)c1ccccc1)C(C)C` [Isopropamide iodide], the “fold change of Putrescine concentration” value is 1.01.

For the compound `COCC(=O)N(c1c(C)cccc1C)[C@H](C)C(=O)OC`, the “fold change of Putrescine concentration” value is 0.996.

Consider `O=C1c2ccccc2C(=O)N1SC(Cl)(Cl)Cl`, for which the “fold change of Putrescine concentration” value was 1.

In the case of `O=C1C2CC=CCC2C(=O)N1SC(Cl)(Cl)Cl` (configuration not stated), the “fold change of Putrescine concentration” value is 0.956.

Consider `CN(C)C(=O)Oc1cc(OC(=O)N(C)C)cc(C(O)CNC(C)(C)C)c1` (configuration not stated) [Bambuterol hydrochloride], for which the “fold change of Putrescine concentration” value is 1.03.

Take `CC(C)N(C)S(=O)(=O)NC(=O)c1cc(-n2c(=O)cc(C(F)(F)F)n(C)c2=O)c(F)cc1Cl`: the “fold change of Putrescine concentration” value is 0.985.

Consider `CC[C@H]1CCC[C@H](O[C@H]2CC[C@H](N(C)C)[C@@H](C)O2)[C@@H](C)C(=O)C2=C[C@@H]3[C@@H](C=C(C)[C@@H]4C[C@@H](O[C@@H]5O[C@@H](C)[C@H](OC)[C@@H](OC)[C@H]5OC)C[C@@H]34)[C@@H]2CC(=O)O1.CC[C@H]1CCC[C@H](O[C@H]2CC[C@H](N(C)C)[C@@H](C)O2)[C@@H](C)C(=O)C2=C[C@H]3[C@@H]4C[C@H](O[C@@H]5O[C@@H](C)[C@H](OC)[C@@H](OC)[C@H]5OC)C[C@H]4C=C[C@H]3C2CC(=O)O1`, for which the “fold change of Putrescine concentration” value was 0.991.

On to `C[N+]1(C)CCCC(OC(=O)C(O)(c2ccccc2)c2ccccc2)C1` (configuration not stated) [Mepenzolate bromide], for which the “fold change of Putrescine concentration” value is 1.02.

With `COc1cccc(C(=O)NN(C(=O)c2cc(C)cc(C)c2)C(C)(C)C)c1C`, the “fold change of Putrescine concentration” value is 0.983.

On to `Cc1cccc(C)c1NC1=NCCCS1` [Xylazine], for which the “fold change of Putrescine concentration” value is 1.02.

On to `CCN(C)C(=O)Oc1cccc([C@H](C)N(C)C)c1` [Rivastigmine], for which the “fold change of Putrescine concentration” value was 0.993.

For the compound `CCCCCCCCCCCCN=C(N)N`, the “fold change of Putrescine concentration” value is 1.06.

Consider `CO/C=C(/C(=O)OC)c1ccccc1Oc1cc(Oc2ccccc2C#N)ncn1`, for which the “fold change of Putrescine concentration” value is 0.994.

Take `O=C(O[C@H]1C[N+]2(CCCOc3ccccc3)CCC1CC2)C(O)(c1cccs1)c1cccs1` [Aclidinium bromide]: the “fold change of Putrescine concentration” value was 1.

For the next experiment, the system named is Escherichia coli IAI1. The experiment is described as follows: fold change of Cadaverine concentration vs plate DMSO controls (fold change (ratio)); higher = more amine produced, active = hit call of the paper (significant change in both replicates, either direction). The following applies: 20 µM; incubation time: 27 h, anaerobic, 37 °C. Summed up: as §1
Consider `C#C[C@]1(O)C=C[C@H]2[C@@H]3CCC4=CC(=O)CC[C@@H]4[C@H]3CC[C@@]21CC` [Gestodene], for which the “fold change of Cadaverine concentration” value was 0.995.

As for `O=C(O)COc1ccc(Cl)cc1Cl`, the “fold change of Cadaverine concentration” value was 0.996.

For `CC1COC(Cn2cncn2)(c2ccc(Oc3ccc(Cl)cc3)cc2Cl)O1` (configuration not stated), the “fold change of Cadaverine concentration” value was 0.995.

On to `CC(C)OC(=O)Nc1cccc(Cl)c1`, for which the “fold change of Cadaverine concentration” value was 0.927.

In the case of `CCOc1ccc(C(C)(C)COCc2cccc(Oc3ccccc3)c2)cc1`, the “fold change of Cadaverine concentration” value is 0.969.

`COC(=O)N(OC)c1ccccc1COc1ccn(-c2ccc(Cl)cc2)n1`: the “fold change of Cadaverine concentration” value was 1.01.

In the case of `CC(O)(CS(=O)(=O)c1ccc(F)cc1)C(=O)Nc1ccc(C#N)c(C(F)(F)F)c1` (configuration not stated) [Bicalutamide], the “fold change of Cadaverine concentration” value is 1.01.

On to `CON(C)C(=O)Nc1ccc(Cl)c(Cl)c1`, for which the “fold change of Cadaverine concentration” value is 1.02.

For `C[N+]1(C)[C@@H]2CC[C@H]1C[C@@H](OC(=O)C(CO)c1ccccc1)C2` (some centres not stated) [Methylatropine nitrate], the “fold change of Cadaverine concentration” value was 1.07.

Take `COCc1cnc(C2=NC(C)(C(C)C)C(=O)N2)c(C(=O)O)c1` (configuration not stated): the “fold change of Cadaverine concentration” value was 0.852.

As to `CO/N=C(/C(=O)OC)c1ccccc1CO/N=C(\C)c1cccc(C(F)(F)F)c1`, the “fold change of Cadaverine concentration” value was 0.95.

As for `COC(=O)N(C(=O)N1CO[C@@]2(C(=O)OC)Cc3cc(Cl)ccc3C2=N1)c1ccc(OC(F)(F)F)cc1`, the “fold change of Cadaverine concentration” value was 0.907.

Regarding `COc1ccc(C(CN(C)C)C2(O)CCCCC2)cc1` (configuration not stated) [Venlafaxine], the “fold change of Cadaverine concentration” value is 0.819.

Take `C1CCc2nnnn2CC1` [Pentylenetetrazole]: the “fold change of Cadaverine concentration” value is 1.01.

Consider `CC(C)CC(N(C)C)C1(c2ccc(Cl)cc2)CCC1` (configuration not stated) [Sibutramine hydrochloride], for which the “fold change of Cadaverine concentration” value is 0.984.

Regarding `OC(c1ccccc1)(c1ccccc1)C1CCNCC1` [Azacyclonol], the “fold change of Cadaverine concentration” value is 0.849.

With `CNC(=O)Oc1cccc(/N=C/N(C)C)c1`, the “fold change of Cadaverine concentration” value is 1.02.

For `O=C(O)c1nc(Cl)ccc1Cl`, the “fold change of Cadaverine concentration” value is 0.963.

Turning to `CNC(=O)c1cc(C#N)cc(C)c1NC(=O)c1cc(Br)nn1-c1ncccc1Cl`, the “fold change of Cadaverine concentration” value was 0.886.

On to `C[N+]1([O-])[C@@H]2C[C@@H](OC(=O)[C@H](CO)c3ccccc3)C[C@H]1[C@@H]1O[C@@H]12` (some centres not stated) [Scopolamin-N-oxide hydrobromide], for which the “fold change of Cadaverine concentration” value was 0.991.

Regarding `CCC(=O)O[C@@](Cc1ccccc1)(c1ccccc1)[C@@H](C)CN(C)C` [Levopropoxyphene napsylate], the “fold change of Cadaverine concentration” value is 1.03.

For `CNC(=O)CSP(=S)(OC)OC`, the “fold change of Cadaverine concentration” value was 1.01.

On to `CC(C)[N+](C)(CCC(C(N)=O)(c1ccccc1)c1ccccc1)C(C)C` [Isopropamide iodide], for which the “fold change of Cadaverine concentration” value is 0.936.

Take `COCC(=O)N(c1c(C)cccc1C)[C@H](C)C(=O)OC`: the “fold change of Cadaverine concentration” value was 0.99.

`O=C1c2ccccc2C(=O)N1SC(Cl)(Cl)Cl`: the “fold change of Cadaverine concentration” value is 0.969.

Turning to `O=C1C2CC=CCC2C(=O)N1SC(Cl)(Cl)Cl` (configuration not stated), the “fold change of Cadaverine concentration” value was 0.806.

For the compound `CN(C)C(=O)Oc1cc(OC(=O)N(C)C)cc(C(O)CNC(C)(C)C)c1` (configuration not stated) [Bambuterol hydrochloride], the “fold change of Cadaverine concentration” value was 1.

As to `CC(C)N(C)S(=O)(=O)NC(=O)c1cc(-n2c(=O)cc(C(F)(F)F)n(C)c2=O)c(F)cc1Cl`, the “fold change of Cadaverine concentration” value was 1.01.

With `CC[C@H]1CCC[C@H](O[C@H]2CC[C@H](N(C)C)[C@@H](C)O2)[C@@H](C)C(=O)C2=C[C@@H]3[C@@H](C=C(C)[C@@H]4C[C@@H](O[C@@H]5O[C@@H](C)[C@H](OC)[C@@H](OC)[C@H]5OC)C[C@@H]34)[C@@H]2CC(=O)O1.CC[C@H]1CCC[C@H](O[C@H]2CC[C@H](N(C)C)[C@@H](C)O2)[C@@H](C)C(=O)C2=C[C@H]3[C@@H]4C[C@H](O[C@@H]5O[C@@H](C)[C@H](OC)[C@@H](OC)[C@H]5OC)C[C@H]4C=C[C@H]3C2CC(=O)O1`, the “fold change of Cadaverine concentration” value was 1.01.

Take `C[N+]1(C)CCCC(OC(=O)C(O)(c2ccccc2)c2ccccc2)C1` (configuration not stated) [Mepenzolate bromide]: the “fold change of Cadaverine concentration” value is 1.03.

With `COc1cccc(C(=O)NN(C(=O)c2cc(C)cc(C)c2)C(C)(C)C)c1C`, the “fold change of Cadaverine concentration” value was 0.968.

Consider `Cc1cccc(C)c1NC1=NCCCS1` [Xylazine], for which the “fold change of Cadaverine concentration” value was 0.991.

On to `CCN(C)C(=O)Oc1cccc([C@H](C)N(C)C)c1` [Rivastigmine], for which the “fold change of Cadaverine concentration” value was 0.937.

On to `CCCCCCCCCCCCN=C(N)N`, for which the “fold change of Cadaverine concentration” value was 0.951.

For `CO/C=C(/C(=O)OC)c1ccccc1Oc1cc(Oc2ccccc2C#N)ncn1`, the “fold change of Cadaverine concentration” value is 0.962.

`O=C(O[C@H]1C[N+]2(CCCOc3ccccc3)CCC1CC2)C(O)(c1cccs1)c1cccs1` [Aclidinium bromide]: the “fold change of Cadaverine concentration” value was 0.982.
